Bioassay records as filed in PubChem BioAssay.
CHO-K1 Ca ag: M1 agonist counterscreen hit in parental CHO-K1 cells; Fluo-8 calcium fluorescence; scaled to maximal ATP response, vehicle zero; activation, % at 3 µM; hit rate 0.48% among 360,000; AID 602248; in the data active = activation above about 15%;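 also: untransfected CHO-K1 host cells lacking M1 receptor as counterscreen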
CHRM1 agonist: human M1 muscarinic receptor agonism; hit rate 0.33% among 360,000; P11229; CHO-K1 hM1, Fluo-8 calcium fluorescence, agonist mode; 0% DMSO, 100% acetylcholine EC100; activation, % at 3 µM;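 active = activation above the run's mean compound activation plus 3 SD, cut at about 16% in these data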;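 also: peak over basal fluorescence ratio within a 140 s kinetic read after compound addition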
Target sequence (P11229 whole entry, looked up): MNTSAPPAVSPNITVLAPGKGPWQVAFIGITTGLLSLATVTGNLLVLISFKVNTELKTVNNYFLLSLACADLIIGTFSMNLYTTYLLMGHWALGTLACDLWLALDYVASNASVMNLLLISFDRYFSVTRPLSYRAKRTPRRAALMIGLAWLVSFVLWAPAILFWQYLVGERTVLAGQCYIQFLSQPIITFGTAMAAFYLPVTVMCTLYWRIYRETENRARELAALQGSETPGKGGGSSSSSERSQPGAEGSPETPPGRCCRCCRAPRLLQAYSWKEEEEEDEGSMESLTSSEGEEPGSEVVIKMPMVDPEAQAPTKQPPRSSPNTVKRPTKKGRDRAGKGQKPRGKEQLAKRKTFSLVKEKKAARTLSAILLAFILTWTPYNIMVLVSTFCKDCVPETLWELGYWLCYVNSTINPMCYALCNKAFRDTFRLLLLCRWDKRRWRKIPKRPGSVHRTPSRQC
M1 PAM: human CHRM1 positive allosteric modulation; hit rate 0.088% among 360,000; AID 588819; P11229; activation, % at 3 µM; CHO-K1 hM1, Fluo-8 calcium fluorescence, ACh EC20; 0% = ACh EC20, 100% = maximal ACh; in the data active = activation above about 19%, passing the limit was not always enough
M1 antag: human CHRM1 antagonism; P11229; CHO-K1 hM1, Fluo-8 calcium fluorescence, ACh EC80 antagonist; inhibition, % at 3 µM; hit rate 1.3% among 360,000; AID 588852;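 active = percent inhibition above its own plate's cutoff, namely the mean of that plate's compound wells plus 3 SD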;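 also: peak over basal fluorescence ratio during 140 s after agonist addition; 0% = ACh EC80 plus DMSO and 100% = DMSO alone without agonist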
CHO-K1 Ca antag: M1 antagonist counterscreen hit in parental CHO-K1 cells. ATP-induced calcium, Fluo-8 fluorescence. inhibition, % at 3 µM. hit rate 0.6% among 360,000;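 active = inhibition above a per-plate cutoff, the plate's mean sample inhibition plus 3 SD, cut at about 24% in these data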;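 also: 0% = DMSO plus EC80 ATP and 100% = DMSO alone without ATP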
CHO-K1 Ca PAM: counter-screen for M1 PAMs: effect in parental CHO-K1 cells. ATP EC20, Fluo-8 calcium fluorescence; 0% at ATP EC20, 100% at ATP max. hit rate 0.02% among 360,000. AID 602247. activation, % at 3 µM;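 active = activation above the run cutoff, the mean activation of all test compounds plus 3 SD, cut at about 40% in these data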;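 also: peak over basal fluorescence ratio in a 140 s read after ATP addition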
* marks the source's active call; other numbers are inactive results; . = no result shown. Only some compounds are listed: those with a hit (about 2.3% of all), similar ones and a draw of the others.

SMILES | CHO-K1 Ca ag | CHRM1 agonist | M1 PAM | M1 antag | CHO-K1 Ca antag | CHO-K1 Ca PAM
NCc1csc(Nc2ncccn2)n1 | 0.9 | -1.6 | 4.0 | -12.5 | -6.8 | 4.8
O=C(Nc1ncccc1O)c1cccc(S(=O)(=O)N2CCCC2)c1 | 0.2 | 0.7 | 10.2 | -16.4 | 25.9* | -12.1
CN1CCN(c2nc(-c3ccccc3)cc(C(F)(F)F)n2)CC1 | -0.1 | -3.8 | -18.8 | 43.1* | 7.4 | -2.2
O=C(NCC1OCCCN1S(=O)(=O)c1cc(F)ccc1F)C(=O)NC1CCCCCC1 (stereo not given) | 2.1 | -3.6 | -3.3 | 3.0 | 32.4* | 2.3
Cc1ccc(C(=O)NNC(=O)c2ccc(NC(=O)C(C)(C)C)cc2)cc1 | 15.2* | 7.8 | 9.4 | -7.4 | 4.2 | 2.4
CCOc1ccccc1N1CCN(C2=C(NS(=O)(=O)c3cccs3)C(=O)c3ccccc3C2=O)CC1 | 0.5 | -6.3 | -23.1 | 59.7* | 3.8 | 12.4
Cc1ccc(NC(=S)Nc2ccc(OC(F)F)c(Cl)c2)cc1F | 12.2 | -3.3 | -18.8 | 24.5* | 6.3 | 0.0
CCCN(CCC)C(=O)c1ccc2c(c1)N(CC)C(=O)c1ccccc1S2(=O)=O | 0.2 | -11.2 | -32.3 | 42.0* | -3.7 | -9.5
CCOC(=O)Nc1ccc2c(c1)N(C(=O)CCN1CCN(C)CC1)c1ccccc1S2 | 0.1 | 12.3 | -10.7 | -20.3 | 1.0 | 5.3
Cc1ccc(C)c(NC(=O)CN(C)C(=O)COc2cccc3c2OC(C)(C)C3)c1 | 8.3 | -0.2 | 0.0 | -5.0 | 4.2 | 0.9
O=C(NCCOc1ccccc1)c1ccccc1NC(=O)C1CCCO1 (stereo not given) | 18.1* | -5.2 | 6.8 | -3.3 | 1.5 | 8.4
CC(C)=CCC[C@](C)(O[C@@H]1O[C@H](CO[C@@H]2OC[C@@H](O)[C@H](O)[C@H]2O)[C@@H](O)[C@H](O)[C@H]1O)C1CC[C@]2(C)C1[C@H](O)CC1[C@@]3(C)CC[C@H](O[C@@H]4O[C@H](CO)[C@@H](O)[C@H](O)[C@H]4O)C(C)(C)C3CC[C@]12C (stereo not given in full) | 3.5 | 1.9 | 12.4 | -9.1 | -12.7 | 20.5
Cc1ccc(S(=O)(=O)N2CCCC(C(=O)NCCc3ccc(S(N)(=O)=O)cc3)C2)cc1 (stereo not given) | -0.1 | -7.2 | 6.9 | -7.8 | -10.1 | 15.8
CC(=O)N1CCN(c2ccc(NC(=S)NC(=O)COc3ccc(C(C)(C)C)cc3)cc2)CC1 | 9.5 | 0.3 | -9.3 | 26.3 | 23.3 | 1.6
COc1cccc(CNC(=O)[C@@H]2CCCN2C(=O)[C@@H]2CCCN2C(=O)c2ccc(Cl)cc2)c1 | -0.6 | . | . | . | -7.3 | 7.4
CC1(C)Cc2cccc(OCC(=O)NCc3ccccc3F)c2O1 | 0.7 | -2.6 | -12.0 | 29.0* | -12.5 | -12.5
COc1cccc(-c2c(C(=O)N/N=C(\C)c3cccs3)nnn2-c2nonc2N)c1 | 5.2 | 34.4* | 16.4 | -2.2 | -7.1 | 6.6
CC(=O)Nc1ccccc1OCC(=O)c1cc(C)n(Cc2cccs2)c1C | 8.8 | 1.4 | -10.5 | 32.3* | 22.6 | 1.6
Cc1cccc(N=[N+]([O-])c2cccc(C)n2)n1 | 1.2 | -1.4 | 10.5 | -12.2 | -17.6 | 18.2
CCN(Cc1ccccc1)c1ccc(/C=N/N2CCOCC2)cc1 | -0.6 | -5.7 | -7.0 | 13.2 | 27.3* | -16.0
CC1CCN(S(=O)(=O)c2ccc(NC(=O)CN3CCCC3)cc2)CC1 | 4.3 | -2.7 | 8.4 | -1.4 | -21.7 | -8.4
O=C(Cc1cccc(NC(=O)C2CCN(S(=O)(=O)c3cccc([N+](=O)[O-])c3)CC2)c1)Nc1cccc(C(=O)N2CCOCC2)c1 | 0.1 | -7.0 | -5.6 | 8.7 | -1.8 | -10.3
CCOC(=O)C1=C(CC)Nc2ccccc2N/C1=N\S(=O)(=O)c1cc(Br)ccc1Br | 14.6 | -3.0 | -29.7 | 34.0* | 32.7* | -16.4
Cc1nn(-c2ccccc2)c(Cl)c1/C=C/C(=O)c1ccccc1 | -0.2 | -0.8 | 1.9 | -26.0 | 28.4* | -5.9
COc1ccc(NC(=O)COC(=O)CCC2CCCC2)c(OC)c1 | 6.7 | -0.3 | 15.3 | -11.6 | -15.2 | 30.0
SMILES | CHO-K1 Ca ag | CHRM1 agonist | M1 PAM | M1 antag | CHO-K1 Ca antag | CHO-K1 Ca PAM
COc1ccc(NC(=O)/C(C#N)=C\c2ccc(N3CCOCC3)o2)cc1 | 53.8* | 69.4* | -35.9 | 31.1* | 35.3* | -20.2
Cc1cc(C)c(OCCN2CCOCC2)c(Cl)c1 | 0.9 | -3.8 | 9.2 | -11.8 | -8.3 | 17.4
O=C1CC(c2ccco2)CC2=C1C1c3ccccc3C(=O)N1c1ccccc1N2 (stereo not given) | 1.4 | -3.1 | -4.8 | 2.9 | -6.9 | 4.2
O=C(Nc1cccc(F)c1)C1CCN(c2nnnn2-c2ccccc2)CC1 | 1.7 | -2.4 | 2.3 | 1.2 | 28.0* | -6.7
Cc1ccc(S(=O)(=O)N2CCN(C(=O)COC(=O)c3cccc(Cl)c3)CC2)c(C)c1 | 8.7 | -1.0 | -3.5 | 3.4 | -16.3 | 11.2
Cc1ccccc1CS(=O)(=O)c1nnc([C@H](Cc2ccccc2)NC(=O)OC(C)(C)C)o1 | 1.7 | -6.7 | 3.0 | 1.7 | 4.6 | 8.7
Cc1ccc(OCC(=O)NC(=S)Nc2ccc(Br)cn2)cc1 | 1.6 | -4.3 | 10.0 | -8.8 | -9.2 | 24.8
CCc1ccccc1NC(=O)N1CCc2ccccc2C1 | 19.2* | 1.0 | 4.2 | -2.5 | 2.8 | -0.5
OC(CN1CCN(Cc2ccccc2)CC1)c1ccc(F)cc1 (stereo not given) | 1.7 | -8.2 | 1.9 | -3.1 | -4.0 | 18.2
CC(=O)c1c(C)[nH]c(C(=O)CN2C(=O)NC(C)(c3ccc(C)cc3)C2=O)c1C (stereo not given) | 14.3 | 26.5* | 4.4 | 9.1 | -10.1 | 29.1
Cc1onc(-c2ccccc2)c1C(=O)Nc1ccc(-c2nnc3n2CCCCC3)cc1 | 0.7 | -5.3 | 2.4 | -8.1 | 4.0 | -5.5
COc1cc(C(O)c2nc(-c3cccc(C(C)C)c3)cs2)ccc1F (stereo not given) | 0.5 | -4.3 | -7.5 | 8.2 | 3.1 | 0.5
Cc1cc(C)n(CC(=O)c2cccc(N)c2)n1 | 0.3 | -1.7 | 9.9 | -6.8 | -6.8 | 7.8
COc1ccccc1NC(=O)C1CCN(S(=O)(=O)c2cccc3nonc23)CC1 | 1.3 | -2.3 | 3.7 | -20.3 | -13.8 | 10.0
CN(C(=O)COC(=O)c1ccc(S(=O)(=O)N2CCCCCC2)cc1)c1ccccc1 | 0.7 | -7.0 | 5.5 | -12.0 | -19.6 | 17.4
NC(=O)C1Cc2ccccc2CN1C(=O)c1cc(C2CC2)nn1-c1ccccc1 (stereo not given) | 6.1 | 0.9 | -2.5 | 1.0 | -15.5 | 8.2
CN(c1ccc(F)cc1)S(=O)(=O)c1ccc(Cl)c(C(=O)Nc2ccncc2)c1 | 9.5 | -0.2 | -17.8 | 34.2* | 33.8* | -23.7
CC(C)(C)C(=O)NC(=S)NNC(=O)c1ccc(Cl)cc1Cl | 119.1* | 117.1* | -23.8 | 87.0* | 58.7* | -32.0
CSc1ccccc1-c1ccc2nccn2c1 | 0.6 | -8.8 | -25.1 | 34.9* | 19.3 | -4.4
CCC1(c2ccc(F)cc2)NC(=O)N(CC(=O)Nc2ccccc2Cl)C1=O (stereo not given) | 15.3* | 35.9* | 2.6 | -8.4 | -8.0 | -7.2
Cc1cccc(NC(=S)NCc2ccco2)n1 | 16.9* | 4.6 | 11.4 | -7.8 | 2.0 | 11.0
